Assay outcomes deposited in PubChem by National Center for Advancing Translational Sciences (NCATS).
Tau FP inhib = qHTS for Inhibitors of Tau Fibril Formation, Fluorescence Polarization; K18 P301L tau heparin fibrillization, Alexa594 FP, 6 h; Microtubule-associated protein tau (Homo sapiens), P10636; 280,000 tested, 0.39% active; Potency, µM (series often up to 57.7 µM), hits mostly inhibitors; note: nearly all actives have a fitted effect of over 55% in size
Target sequence (P10636 561-689 P618L limits assumed): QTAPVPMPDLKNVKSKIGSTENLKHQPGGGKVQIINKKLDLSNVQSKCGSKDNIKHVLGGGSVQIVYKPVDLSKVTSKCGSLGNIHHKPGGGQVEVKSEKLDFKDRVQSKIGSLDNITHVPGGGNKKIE
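Human tau K18 […] P301L fragment, 15 uM unlabeled plus 0.24 uM Alexa 594-labeled tau (final), with compound and 20 uM heparin in 100 mM sodium acetate pH 7; 6 hr at 37 C, then Alexa 594 FP read.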
Tau ThT inhib = qHTS for Inhibitors of Tau Fibril Formation, Thioflavin T Binding; Microtubule-associated protein tau (Homo sapiens), P10636; recombinant tau K18 P301L, heparin-induced fibrillization, ThT fluorescence; Potency, µM (series often up to 57.4 µM), actives largely listed as inhibitors; 270,000 tested, 2.1% active; note: nearly all actives have a fitted effect of over 55% in size
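Fibril formation assay: tau K18 P301L at 15 uM with trace Alexa 594 label, heparin inducer 20 uM, pH 7 sodium acetate buffer, 37 C for 6 hr; endpoint ThT signal.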
Sfp inh = qHTS Assay for Inhibitors of Bacillus subtilis Sfp phosphopantetheinyl transferase (PPTase); Biochemical Sfp PPTase activity, qHTS; Potency, µM, hits mostly inhibitors; 310,000 tested, 3.5% active;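 note: the enzyme is Sfp with the accession as filed and its product quenches rhodamine fluorescence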
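Compounds were incubated with enzyme (final 15 nM) for 15 min at room temperature before substrate addition started the reaction. Fluorescence at 525 nm excitation, 598 nm emission was recorded immediately and after 30 minutes.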
FBPA coupling cs = qHTS Assay for Inhibitors of Fructose-1,6-bisphosphate Aldolase from Giardia Lamblia: Coupling assay counterscreen | 290,000 tested, 0.67% active | AID 2472, 2010 | activity change, negative = inhibition, % at 58.2 µM, hits read low | coupling enzyme system counterscreen, AmpLite Red fluorescence; in the data active = activity change below about -30%
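Coupling enzymes only (glyceraldehyde-3-phosphate) + compound, at 57.5 uM final, 10 min RT; add substrate/coupling/AmpLite Red mix, 20 min RT; fluorescence ex 525/em 598 nm. Actives flag coupling-system interference.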
Tau fluor counter = Counterscreen qHTS for Inhibitors of Tau Fibril Formation, Fluorescence Polarization; Potency, µM (top dose mostly 57.7 µM); tau K18 P301L (four-repeat tau fragment) Alexa594 fluorescence, heparin fibrillization; 280,000 tested, 0.93% active; AID 1463, 2008; note: nearly all actives have a fitted effect of over 55% in size
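Human K18 P301L tau (15 uM unlabeled plus 0.24 uM Alexa 594-labeled, final) in 100 mM sodium acetate pH 7 was mixed with compound and 20 uM heparin and incubated 6 hr at 37 C.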
A number is an active result; – = inactive; ? = inconclusive; · = no result given; [ ] = another dose, or the depositor's remark. A selection: hits, their analogues and other compounds. The true share with any hit is near 5.2%. Unless noted, calls come from the whole dose curve; as a rule, active = well fitted curve in the direction sought with a large enough effect; inconclusive = small, poorly fitted or top-dose-only effect, or another doubt; inactive = no such curve, though single readings can be large; an effect the other way counts as inactive or inconclusive.

SMILES	Tau FP inhib	Tau ThT inhib	Sfp inh	FBPA coupling cs	Tau fluor counter
Cc1ccccc1Nc1c(-c2c[nH]c3ccccc23)nc2cccc(C)n12	–	–	·	·	–
COc1ccc(Cc2c3cc(OC)c(OC)cc3cc[n+]2C)cc1OC	–	–	79µM	–	–
CCN(CC)c1ccc(/C=N/NC(=O)Cc2nnc(NC(=O)Nc3ccccc3)s2)cc1	–	?	–	–	7.1µM[quencher]
CCOc1ccc(C(=O)Nc2ccc3nc(SCC(=O)N4CCc5ccccc54)sc3c2)cc1	–	?	·	·	–
C/C=C\C=C/C(=O)Nc1cccc(C2=NOC3(C2)C[C@@H](C(N)=O)N(C(=O)/C=C/CC)C3)c1 (stereo partly drawn)	–	–	14µM	–	–
CC(=O)C1=C(c2cccc([N+](=O)[O-])c2)N(C(C)=O)n2c(nnc2-c2ccc(C)cc2)S1	–	–	·	·	–
CC(C)C(=O)NC(c1cccs1)c1cc([N+](=O)[O-])c2cccnc2c1O (stereo not drawn)	–	14µM	?	–	–
O=C(CNCCC1=CCCCC1)Nc1ccc(N2CCCCCC2)cc1	–	?	16µM	–	–
O=C(CN1CCN(c2ccc(O)cc2)CC1)Nc1cc(S(=O)(=O)N2CCCCC2)ccc1Cl	–	?	56.2µM	–	?
OCCN1CCN(c2ncnc3c2c(-c2ccccc2)cn3-c2ccc(Br)cc2)CC1	–	?	22µM	–	–
CC1C(=O)NN=C1C(=O)N/N=C\c1ccc(O)cc1O (stereo not drawn)	–	?	–	–	–
C(=N\Nc1nn2cnnc2c2ccccc12)/c1ccco1	–	?	50µM	–	–
COc1cccc(NC(=S)N(CCc2c(C)[nH]c3ccccc23)Cc2cccs2)c1	–	–	–	–	8.9µM[quencher]
O=C1CS/C(=N/N=C/c2ccccc2)N1Cc1ccco1	–	–	?	–	–
CCOc1ccccc1C(=O)N(Cc1ccco1)Cc1ccccc1F	–	–	·	·	–
Cc1ccc2nc(/C(C#N)=C/c3ccc(-c4cccc(Cl)c4)o3)[nH]c2c1	–	–	·	·	?
Cc1cccc(Cn2cc(C(=O)Nc3ccc(S(N)(=O)=O)cc3)ccc2=O)c1	–	–	·	·	–
Cc1c(NC(=O)Oc2ccccc2)sc(=S)n1C	–	–	56.2µM	–	–
Cc1ccc(S(=O)(=O)n2nc(-c3ccccc3)nc2NCc2ccccc2Cl)cc1	?	–	·	·	–
COc1ccccc1CNC(=O)c1cc2cc(C)ccc2n1C	–	–	·	·	–
N#CC12CCCCC1CC1CCCCC1(C#N)N2N (stereo not drawn)	–	–	79µM	–	?
Brc1ccc(Cn2c(-c3ccc(Br)o3)nc3ccccc32)o1	–	?	?	–	–
Cc1ccc(N=Nc2c(=O)[nH]n3c(C)cc(C)nc23)cc1	–	20µM	–	–	–
COc1ccc2nc(-c3ccccc3)cc(OC)c2c1	–	–	–	–	–
NC1=NC2C(N=C(Br)N2[C@@H]2O[C@H]3COP(=O)(O)O[C@@H]3[C@@H]2O)C(=O)N1 (stereo partly drawn)	–	–	–	–	–
SMILES	Tau FP inhib	Tau ThT inhib	Sfp inh	FBPA coupling cs	Tau fluor counter
CCOc1cc(/C=N/NC(=O)c2ccc(-c3csc(Nc4ccc(C)cc4)n3)cc2)ccc1OCC(=O)O	–	2.82µM	?	–	?
O=C(Nc1nnc(N2CCCC2)s1)Nc1cc(F)ccc1F	–	–	·	·	–
COC(=O)c1cc2oc3ccccc3c2n1Cc1c(F)cccc1Cl	–	–	·	·	–
CC(=O)Nc1ccc(S(=O)(=O)NC2=C(N3CCN(C)CC3)C(=O)c3ccccc3C2=O)cc1	·	·	–	-51.8	·
CC1(C)Cc2c(C#N)c(N3CCN(C(=O)c4ccco4)CC3)nc(-c3ccco3)c2CS1	–	–	20µM	–	–
COC(=O)COc1ccc(-c2ccc(F)cc2)cc1C=O	–	?	–	–	–
CCOC(=O)N=Nc1c2ccccc2c2nc3no[nH]c3nc12	?	?	–	-51	–
COc1ccc(OC)c(/C=N/N=C2\SCC(=O)N2Cc2ccco2)c1	?	–	56µM	–	?
Cc1ccccc1Oc1cc(NC(=O)CCCn2nc(C)c([N+](=O)[O-])c2C)cc([N+](=O)[O-])c1	–	–	–	–	?
Cc1ccccc1-c1nccc(NCCN2CCOCC2)n1	·	·	?	–	·
CCOc1ccccc1CNC(=O)c1ccc2c(c1)sc1nc(-c3cccc(OC)c3)cn12	–	–	·	·	–
CC(=O)Nc1ccc2c(c1)C(C)(C)C(C)N2C (stereo not drawn)	?	?	–	–	28µM[fluorescent]
Cc1ccc(O)c(N=CC2=C(O)c3ccccc3C2=O)c1	?	25µM	–	–	?
O=C(Nc1ccccc1)N1CC=C(c2ccccc2)CC1	–	–	–	–	–
O=C(COc1ccccc1[N+](=O)[O-])N/N=C/c1ccc(OC(=O)c2ccco2)cc1	–	–	–	–	–
O=c1c(C/C=C/c2ccccc2)c(O)ccn1CCc1c[nH]c2ccccc12	–	–	–	–	18µM[quencher]
COc1cc(/C=C/c2ccc3cccc(OC)c3n2)c(OC(C)=O)c([N+](=O)[O-])c1	?	2.8µM	–	–	?
O=c1c(N2CCOCC2)nsnc1N1CCOCC1	–	–	–	-54	–
COc1ccc(-c2ccc3c(n2)CCCN3C[C@H](O)CN2CCCc3nc(C)c(C)cc32)cc1	–[11.6 µM]	?	?	–	–[11.6 µM]
CCCCSCCCNC(=O)c1cn(CC)c2ccc(S(=O)(=O)N(C)C3CCCCC3)cc2c1=O	–	–	·	·	–
Cc1ccc(N(Cc2cc3ccc(C)cc3[nH]c2=O)C(=O)c2ccco2)c(C)c1	–	–	50.1µM	–	–
CC(C)Oc1ccc(OCCn2c(=S)[nH]c3c(N)ncnc32)cc1	–	?	50µM	–	?
CC1CCN(S(=O)(=O)c2ccc3c4c2CC(=O)N4CC(C)S3)CC1 (stereo not drawn)	·	·	–	-33	·
CCN1CCN(Cc2c(O)ccc3c(C)c(-c4ccc(OC)cc4)c(=O)oc23)CC1	–	?	·	·	–
COc1cc(NC(=O)C2C3C=CC(C3)C2C(=O)O)ccc1NC(=O)c1ccccc1 (stereo not drawn)	·	·	89µM	–	·
Nc1ccc2c(c1)N1CCN=C1S2	–	–	–	–	–
CCOC(=O)C1CCN(C(=O)c2cc(COc3ccc(OC)c4ccccc34)on2)CC1	·	·	–	-37	·
CC(=O)Nc1ccc(-n2nnnc2SCC(=O)Nc2cccc(NC(=O)c3ccco3)c2)cc1	–	–	50µM	–	–
